Screening data (PubChem)
Rtt109 Vps75: blocks Candida albicans Rtt109/Vps75 acetyltransferase activity. AID 540336. Q5AAJ8. inhibition, % at 34.9 µM. purified Rtt109/Vps75, ThioGlo CoA-SH fluorescence, 4 h. 0.16% of 330,000 active;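 active = inhibition of at least 50% in every replicate; inconclusive = best replicate reaches 50% inhibition but some replicates fall short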
Target sequence (Q5AAJ8 whole entry, looked up): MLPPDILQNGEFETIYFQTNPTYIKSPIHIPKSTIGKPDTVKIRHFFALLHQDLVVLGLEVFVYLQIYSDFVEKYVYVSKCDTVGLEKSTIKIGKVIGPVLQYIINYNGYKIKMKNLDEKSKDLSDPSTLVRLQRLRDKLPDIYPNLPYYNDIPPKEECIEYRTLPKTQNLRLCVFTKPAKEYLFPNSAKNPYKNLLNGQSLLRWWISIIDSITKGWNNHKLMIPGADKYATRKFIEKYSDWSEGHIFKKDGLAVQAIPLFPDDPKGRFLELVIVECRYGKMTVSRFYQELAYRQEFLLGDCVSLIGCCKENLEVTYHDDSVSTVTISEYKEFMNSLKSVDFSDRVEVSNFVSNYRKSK
GRK2 inh: human GRK2 inhibition via aptamer displacement; bead flow cytometry, FAM-aptamer displacement from GRK2; inhibition of aptamer binding, % at 10 µM; 0.59% of 330,000 active; AID 488847;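 active = inhibition of aptamer binding above 40%, roughly 3 SD of noise, on plates passing a quality check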;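 also: median bead fluorescence of bound FAM aptamer so fluorescent compounds give negative values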
ALR inh: inhibitors of human sulfhydryl oxidase ALR; P55789; purified ALR, DTT oxidation, H2O2 HRP-luminol luminescence; inhibition, % (no concentration beside the values); 3.8% of 290,000 active; AID 485317;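 active = mean replicate inhibition above about 79%, with every replicate also reaching it, limit read from the data; inconclusive = only one of the two criteria met; inactive = mean below limit and not every replicate reaching it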
Target sequence (P55789 whole entry, looked up): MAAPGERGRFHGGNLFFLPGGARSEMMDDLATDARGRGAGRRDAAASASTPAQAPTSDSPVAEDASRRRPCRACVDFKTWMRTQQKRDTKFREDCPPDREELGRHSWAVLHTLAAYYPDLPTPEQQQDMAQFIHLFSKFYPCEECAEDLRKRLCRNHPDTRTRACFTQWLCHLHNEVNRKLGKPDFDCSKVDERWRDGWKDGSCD
Efflux pump inh: antifungal efflux pump inhibition, Nile Red retention | S. cerevisiae Candida pump triplex | AID 485275 | 0.44% of 330,000 active | inhibition, % at 10 µM;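 active = plate passing quality check with inhibition over a set limit, or well fluorescence over plate mean plus 4 SD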;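 also: Nile Red retained in pooled yeast measured as flow cytometry median fluorescence; higher means more Nile Red kept so more efflux inhibition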
Rce1 inh: inhibitors of yeast Ras-converting enzyme; yeast membranes, quenched prenylated peptide cleavage fluorescence; calls only; 0.27% of 290,000 active; AID 2563;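 active = fall in fluorescence gain of 50% or more versus controls, with final raw signal at or below 3038400; inconclusive = same 50% fall but final raw signal above 3038400; inactive = fall in fluorescence gain under 50%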
HDAC3 inhib: human HDAC3 inhibition. O15379. recombinant HDAC3, fluorogenic peptide/trypsin coupled, fluorescence. inhibition, % at 8.3 µM. 0.15% of 320,000 active; in the data active = inhibition above about 26%, passing the limit was not always enough; inconclusive = no clear call, values can overlap the other calls
Numbers stand for hits; n = inactive; u = inconclusive; x = not tested or not shown; + = active, no number. Most compounds without a hit are left out; they make up all but 4.5% or so of the library.

SMILES | Rtt109 Vps75 | GRK2 inh | ALR inh | Efflux pump inh | Rce1 inh | HDAC3 inhib
CCOC(=O)c1sc(-c2ccc(Cl)cc2Cl)nc1O | n | x | 97 | n | n | n
O=C(NC(CO)(CO)CO)c1coc(=O)c(Br)c1 | n | n | n | n | n | n
COc1ccc(C(=O)NCCNc2nc3ccc(C)cc3cc2C#N)cc1OC | n | n | 90 | n | n | n
O=C(NC1CCCC1)C(c1ccncc1)N(Cc1ccccc1)C(=O)Cc1cccs1 (stereo not drawn) | n | n | n | n | n | n
COc1ccc(OCc2nnc(SCC(=O)NC3CCCCC3)o2)cc1 | n | n | x | n | n | n
O=C(Nc1ccc(N2CCCCC2)cc1)c1cccnc1 | n | n | 97.6 | n | n | n
Cc1ccc(-c2ccc(CCC(=O)O)n2NC(=O)c2ccco2)cc1 | n | n | 92 | n | n | n
CCN(CC)C(=O)CSc1ncnc2c1nnn2-c1ccc(F)cc1 | n | n | n | n | n | n
CCCCn1c(N)c(N(CC(C)C)C(=O)CSc2ccc3c(c2)OCCO3)c(=O)[nH]c1=O | n | n | x | n | x | n
CN(C)c1ccc(NC(=O)COC(=O)c2ccc3c(c2)OCO3)cc1 | n | n | n | n | x | 33
Cc1nc2cc(N)ccc2n1-c1ccccc1 | n | n | 99 | n | n | n
O=C1C2CCCCN2C(=O)N1CCN1CCN(c2cccc(Cl)c2)CC1 (stereo not drawn) | n | x | x | x | x | x
O=c1cc(-c2ccc(O)c(O)c2)oc2cc(O)c(C3OC(CO)C(O)C(O)C3O)c(O)c12 (stereo not drawn) | n | n | 99 | n | x | n
CCOC(=O)C1=CNS(=O)(=O)NC1CCc1ccccc1 (stereo not drawn) | n | n | x | n | x | x
Cc1cccc(OCCC(=O)NNC(=O)Cn2nc(C)cc2C)c1 | n | n | n | n | x | n
COc1cccc(C2(C)NC(=O)N(CC(=O)c3cc(C)n(C4CC4)c3C)C2=O)c1 (stereo not drawn) | n | n | n | n | x | n
CN1CCc2cc3c(c4c2[C@H]1[C@H](O)c1ccccc1-4)OCO3 | n | x | n | x | n | n
CN1c2ccccc2C(C)(C)C12C=Nc1c(cc(N3CCOCC3)c3ccccc13)O2 (stereo not drawn) | n | x | x | x | n | x
CCOc1ccc(NC(=O)CSc2nccn(-c3ccc4c(c3)OCCO4)c2=O)cc1 | u | n | 98 | n | n | n
Cc1ccc(N=Cc2nc(-c3ccc(C)cc3)oc2O)cc1 | n | x | x | x | n | x
Cc1ccc(/C=C/C(=O)Nc2sc3c(c2C#N)CCCC3)o1 | n | n | 93 | n | n | n
CCN1/C(=C2\C(=O)N(C)C(=S)N2c2ccccc2)C=Cc2ccccc21 | n | n | 98 | n | n | n
CN(C)CCNC(=O)c1ccc2c(c1)N(Cc1ccc(F)cc1)CCS2 | n | n | 99.1 | n | n | n
O=C(Nc1nnc(C2CC2)o1)c1ccc(S(=O)(=O)N2CCCCC2)cc1 | n | n | n | n | n | n
Cc1cnc([N+](=O)[O-])n1CCOC(=O)NC(=O)c1cccc(F)c1 | n | n | n | n | n | n
SMILES | Rtt109 Vps75 | GRK2 inh | ALR inh | Efflux pump inh | Rce1 inh | HDAC3 inhib
COc1ccccc1N=c1oc2cc(O)ccc2cc1C(=O)NCC1CCCO1 (stereo not drawn) | n | n | 92 | n | n | n
Cc1nccc(-c2sc(-c3cccs3)nc2C)n1 | n | n | 85.4 | n | u | n
COc1ccc(NCc2nc3ccccc3n2C)cc1 | n | n | 98.0 | n | n | n
CCCCn1c(N)c(N(CCOC)C(=O)c2ccc(COc3ccccc3)o2)c(=O)[nH]c1=O | n | n | n | n | n | n
Cc1cc(C)nc(NNC(=O)c2ccccc2O)n1 | n | n | 95 | n | n | n
Nc1nc(N)nc(-c2cc(O)ccc2O)n1 | n | n | 91 | n | x | u
COc1cccc(/C=C/C(=O)OCC(=O)NCCc2ccccc2)c1 | n | n | n | n | n | n
CC1CCCCN1S(=O)(=O)c1ccc(C(=O)Nc2nnc(C3=COCCO3)o2)cc1 (stereo not drawn) | n | n | 97 | n | n | n
COc1ccc(N2CCN(C(=O)CCn3nnc4ccccc43)CC2)cc1 | n | n | 90.2 | n | n | n
Cc1nn(C)cc1/C=C/C(=O)c1ccc(O)cc1 | n | n | 99 | n | n | n
COc1ccc(/C=N/NC(=O)c2nnn(-c3nonc3N)c2-c2cccs2)cc1OC | n | n | n | n | n | n
CC(=O)N(CCc1ccccc1C)Cc1cc2cc(C)ccc2[nH]c1=O | n | n | n | n | n | n
COc1ccccc1S(=O)(=O)Cc1ccc(C(=O)N2CCCC2)o1 | n | n | 93.4 | n | n | n
OCCN1CCN(c2ncnc3sc4c(c23)CCCC4)CC1 | n | n | n | n | n | n
O=c1c(-c2ccco2)[n+]([O-])c2ccccc2n1OCc1ccccc1F | n | n | 97.1 | n | n | n
CCSc1nnc(-c2ccccc2N=Cc2c(C)[nH]n(-c3ccccc3)c2=O)c(=O)[nH]1 | n | n | 94.8 | n | n | n
O=[N+]([O-])c1ccc(-[n+]2ccc3ccccc3c2)c([N+](=O)[O-])c1 | n | n | x | n | n | n
Cc1cccc(OC(C)C(=O)Nc2ccc3c(c2)OCCO3)c1 (stereo not drawn) | n | x | x | x | x | x
O=C(NNC(=O)c1cc2cc(Br)ccc2oc1=O)c1ccc(O)cc1 | n | n | n | n | n | n
CN(C)/C=C1\N=C(c2ccccc2)OC1=O | n | n | n | n | n | n
CCn1c(-c2ccc(N(C)C)cc2)nc2ccccc21 | n | n | 98.7 | n | u | n
O=C(N/N=C/c1ccccn1)c1ccc(N/N=C/c2ccccn2)cc1 | n | n | 99 | n | n | n
COCCn1c(Cc2cccn2C)nnc1SCC(=O)NCc1ccc2c(c1)OCO2 | n | n | n | n | n | n
CCC1=C(OC(=O)N(CC)CC)N2C(=O)OC(=NCCOC)[C@]2(Cc2ccccc2)[C@H]2C1=CC[C@H]1C(=O)N(CC(=O)OC)C(=O)[C@H]12 | n | n | n | n | n | n
CCN1C(=O)/C(=C2/C=Cc3ccccc3N2CC)SC1=S | n | n | 99 | n | n | n
Cc1nc(-c2ccc3c(c2)OCCCO3)cs1 | n | n | n | n | n | 41
CC(=O)O[C@H]1C[C@@]2(C)[C@@H](C[C@@H](O)[C@H]3[C@@]4(C)CC[C@@H](O)[C@@H](C)[C@@H]4CC[C@@]32C)/C1=C(\CCC=C(C)C)C(=O)O | n | n | n | n | n | n
CCCCOc1nc2ccccc2nc1NS(=O)(=O)c1ccc(F)cc1 | n | n | n | n | n | n
